Molecules are shown by their SMILES. About 3,300 (1.1%) of roughly 310,000 compounds were called active.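 The calls were made as follows: active = B-score under library mean minus 3 SD, initial fluorescence not abnormally high, positive integrated signal ratio; inactive = the rest.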 The entries come from a sample that favours actives as a whole.

The target of this assay is Short transient receptor potential channel 6 (Mus musculus) (UniProt Q61143). The assay can be described thus: mouse TRPC6 channel inhibitors, primary screen, cell-based, HEK293, membrane potential dye (AID 2553).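 As to B-score: B-score derived from integrated fluorescence ratio over the kinetic read; more negative B-score means stronger inhibition of depolarization.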 The conditions noted are these: ACh-evoked depolarization, at 10 µM; stronger effect = lower value.
Chain of Short transient receptor potential channel 6 (Mus musculus) (Q61143 whole entry, looked up): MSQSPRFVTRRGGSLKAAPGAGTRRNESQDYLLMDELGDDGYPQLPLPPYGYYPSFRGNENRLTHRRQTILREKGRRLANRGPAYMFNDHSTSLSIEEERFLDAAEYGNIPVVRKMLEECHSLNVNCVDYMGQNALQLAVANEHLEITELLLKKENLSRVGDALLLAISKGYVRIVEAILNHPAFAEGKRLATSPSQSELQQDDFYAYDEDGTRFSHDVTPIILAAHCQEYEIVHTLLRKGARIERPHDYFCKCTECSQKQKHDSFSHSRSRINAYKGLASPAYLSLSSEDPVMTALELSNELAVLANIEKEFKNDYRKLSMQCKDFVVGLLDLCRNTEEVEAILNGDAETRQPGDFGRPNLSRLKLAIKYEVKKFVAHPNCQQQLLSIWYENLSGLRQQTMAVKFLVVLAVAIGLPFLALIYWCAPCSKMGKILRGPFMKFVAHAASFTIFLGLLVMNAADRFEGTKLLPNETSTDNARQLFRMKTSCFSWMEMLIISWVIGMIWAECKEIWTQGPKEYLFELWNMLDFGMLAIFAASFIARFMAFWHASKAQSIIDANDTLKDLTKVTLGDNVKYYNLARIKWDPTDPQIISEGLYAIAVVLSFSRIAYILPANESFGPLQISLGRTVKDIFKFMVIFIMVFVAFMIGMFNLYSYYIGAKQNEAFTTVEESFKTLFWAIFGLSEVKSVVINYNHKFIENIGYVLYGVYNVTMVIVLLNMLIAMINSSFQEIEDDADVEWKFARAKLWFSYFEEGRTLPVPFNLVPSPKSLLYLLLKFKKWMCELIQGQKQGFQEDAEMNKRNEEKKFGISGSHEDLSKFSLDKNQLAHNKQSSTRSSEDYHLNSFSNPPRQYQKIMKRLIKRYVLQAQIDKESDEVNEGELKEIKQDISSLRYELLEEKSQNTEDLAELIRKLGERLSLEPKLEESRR
`CCCCc1nc(NCc2ccccc2)c(C#N)c2c1CCCC2`: the B-score result is “inactive”. Then `CCN(CC)c1ccc2cc(C(N)=O)/c(=N\NC(=O)c3ccncc3)oc2c1`, with -7.68 (active). Turning to `COC(=O)c1ccccc1NC(=O)C1CCN(S(=O)(=O)c2cc(OC)ccc2OC)CC1`, the B-score was -5.1 (active). Then `O=C(CCN1CCCCC1)N=Nc1c(O)[nH]c2ccccc12`, with “inactive”. In the case of `Cc1nn(Cc2ccc(C(=O)N3N=C(C(F)F)CC3(O)C(F)F)cc2)c(C)c1[N+](=O)[O-]` (stereo not given), the B-score was -5.19 (active). Then `COc1cccc(CC(=O)N2CCCC(CCC(=O)N3CCN(c4ccccn4)CC3)C2)c1` (stereo not given), with “inactive”. As for `Cc1ccccc1OCC(=O)N(Cc1cccc(F)c1)C1CCS(=O)(=O)C1` (stereo not given), the B-score entry is “inactive”. Then `CCOC(=O)c1cc2c(n(-c3ccc(C)cc3)c1=O)CCCC2=O`, with “inactive”; and `COC(=O)c1c(NC(=O)c2ccc(S(=O)(=O)N3CCOCC3)cc2)sc2c1CCN(C(C)C)C2`, with -5.88 (active); and `O=C(N/N=C\C1CC=CCC1)c1ccc(Br)o1` (stereo not given), with “inactive”.

On to `CCN(Cc1ccncc1)C(=O)c1cccc(S(=O)(=O)N2CCOCC2)c1`, for which the B-score result is “inactive”. `COCCn1cnc2c1c(=O)n(Cc1ccc(Br)cc1)c(=O)n2Cc1ccccc1`: the B-score entry is “inactive”.

Consider `CCN1CCC2(CCN(Cc3cn[nH]c3-c3ccc(OC)c(F)c3)C2)C1` (stereo not given), for which the B-score result is “inactive”.

On to `CCCOc1ccc(C2c3c(oc4cc(C)c(C)cc4c3=O)C(=O)N2CCCN2CCOCC2)cc1` (stereo not given), for which the B-score result was “inactive”. Turning to `CC1CC(C)CN(CC(=O)N2c3ccccc3CCc3ccccc32)C1` (stereo not given), the B-score entry is “inactive”. For `O=C(CN1CCCCCC1)N1c2ccccc2Sc2ccc(C(F)(F)F)cc21`, the B-score was -5.15 (active).

On to `COc1cc(OC)cc(C(=O)NCCCn2ccnc2)c1`, for which the B-score entry was “inactive”. Under `COC(=O)[C@@H]1C[C@H]2CC[C@H](O)C[C@H]2N1Cc1ccc(N2CCN(C)CC2)cc1` stands “inactive”. For the molecule `Cc1cc(C)c(S(=O)(=O)NCCCN2CCOCC2)cc1Br`, the B-score result is “inactive”. Then `CC(C)(C)Nc1nc(-c2ccccn2)nc2ccccc12`, with -6.28 (active); and `Cc1ccccc1C(OCCN(C)C)C1CCCCC1` (stereo not given), with “inactive”.

With `Cc1cccc(NC(=S)Nc2ccc(Cl)c(Cl)c2)c1`, the B-score result was “inactive”.

In the case of `O=C(CNCc1ccco1)Nc1cc(S(=O)(=O)N2CCOCC2)ccc1N1CCCC1`, the B-score result is “inactive”. Under `CCOC(=O)N1CCN(C(=O)COc2ccc(Cl)cc2C)CC1` stands “inactive”; under `CCOC(=O)N1CCN(C(=O)c2ccc3c(c2)N(Cc2ccc(C)cc2)CCS3)CC1`, -7.3 (active). Under `CCC(c1nnnn1C1CCCC1)N1CCN(C(=O)c2ccco2)CC1` (stereo not given) stands “inactive”; under `O=C(CSc1nc2ccccc2[nH]1)N/N=C/C=C\c1ccccc1[N+](=O)[O-]`, “inactive”; under `Oc1ccccc1-c1cc(-c2ccc(Cl)cc2)n[nH]1`, “inactive”. Under `CCc1ccccc1NC(=O)CSc1nnc([C@@H](NC(=O)OC(C)(C)C)C(C)CC)o1` (stereo not given in full) stands “inactive”. Turning to `Cc1nc2ccc(C(=O)N3CCN(c4ccccc4)CC3)cc2s1`, the B-score entry is “inactive”. Then `CCCCN=C(N)/C(C(=O)OCC)=C(\O)c1ccc(OC)cc1`, with “inactive”. For the molecule `Cc1cc(=O)[nH]c(SCc2ccc(Cl)cc2)n1`, the B-score result was “inactive”. Under `CCC1=NN(C(=O)Cc2ccc([N+](=O)[O-])cc2)C(O)(c2ccc(Br)cc2)C1` (stereo not given) stands “inactive”; under `COCC(C)NCc1cc(Br)ccc1OC` (stereo not given), “inactive”. Then `CC(C)[C@@H]1COC(c2cccc(C3=N[C@H](C(C)C)CO3)c2)=N1`, with “inactive”.

As to `O=C(CNCCC1=CCCCC1)Nc1ccccc1N1CCCCCC1`, the B-score result was “inactive”. Then `CCOc1nc(NCCN2CCOCC2)nc(Nc2ccc(C)cc2)n1`, with -5.49 (active); and `Clc1cc(NC2CCCCC2)ncn1`, with “inactive”. Then `Cc1nc(-c2ccccc2)sc1C1(C)CC(c2cccnc2)=NO1` (stereo not given), with “inactive”. As for `COc1ccccc1N1CC(C(=O)Nc2nnc(SCC(=O)NC(C)C)s2)CC1=O` (stereo not given), the B-score result was “inactive”. With `CCCn1nc(NC(=O)C(C)C)c2cc3cc(OC)ccc3nc21`, the B-score result is “inactive”. In the case of `Cn1c(=O)n(C)c2cc(C(=O)Nc3ccc(Br)cc3)ccc21`, the B-score entry is “inactive”. Then `CC1(C)COC(c2cccn2Cc2ccccc2Cl)=N1`, with “inactive”. In the case of `COc1ccc(CN2C3CCCC2CC(NC(=O)c2cccc(F)c2)C3)cc1` (stereo not given), the B-score result was “inactive”.

Turning to `CCCOc1ccc(Cn2ccnc2)cc1[N+](=O)[O-]`, the B-score result was “inactive”.

As for `O=C1CN(C(=O)c2ccccc2F)C(c2ccc(F)cc2)c2cc(F)ccc2N1` (stereo not given), the B-score is -5.3 (active). Turning to `COc1ccc(COCCN2CCN(S(=O)(=O)c3ccccc3)CCC2=O)cc1`, the B-score entry is “inactive”. Under `CC(=O)c1ccc(N2CCN(C(=O)c3ccc4nc[nH]c4c3)CC2)cc1` stands “inactive”. Under `CCOC(=O)c1cc(NC(=O)c2ccc(Cl)cc2)c(=O)oc1-c1ccccc1` stands “inactive”; under `CC(=O)Nc1ccc(NC(=O)CN2CCCC(C)C2)c(Cl)c1` (stereo not given), -5.66 (active). Then `COc1ccc(Cn2c(=O)cc(C)[nH]c2=S)cc1`, with “inactive”. For `O=S(=O)(c1cccc(Cn2nnc(-c3ccc(F)cc3)n2)c1)N1CCOCC1`, the B-score was -5.77 (active). `C=CCSC(CC)(CC)C(N)=O`: the B-score result is “inactive”.

`CCc1ccc2nc(N(CCCN(C)C)C(=O)c3ccc4c(c3)OCCO4)sc2c1`: the B-score was -6.22 (active). Under `CCOC(=O)c1cn(CC(=O)Nc2ccc(C(C)C)cc2)nn1` stands “inactive”. Under `O=C(NCCc1c[nH]c2ccccc12)c1cccc(Br)c1` stands “inactive”; under `COc1ccc(CC(=O)Nc2sc(Cc3ccccc3)c(C)c2C(N)=O)cc1`, -7.08 (active). As to `Cc1ccc(NC(=O)[C@H](Cc2ccccc2)NC(=O)C2CCNCC2)cc1`, the B-score entry was “inactive”.

As for `COc1ccc(-c2cc(C(=O)N(C)Cc3ccccc3)c3ccccc3n2)cc1`, the B-score result was “inactive”. Turning to `CN1CC(c2ccccc2)C2(COc3ccccc3C2=O)C12C(=O)Nc1ccccc12` (stereo not given), the B-score entry is “inactive”. Under `CN(C(=O)COc1nnc(-c2cccs2)c(-c2cccs2)n1)c1ccccc1` stands “inactive”; under `Cc1ccc(NC(=S)N(CCN2CCCCC2)Cc2ccco2)cc1C`, “inactive”; under `Cc1cc(C)c2nc3nc(C)cc(C)c3c(N)c2c1`, -5.04 (active).

Turning to `CCc1ccc(N2CC(C(=O)Nc3ccc(S(=O)(=O)Nc4nccs4)cc3)CC2=O)cc1` (stereo not given), the B-score result was “inactive”.

On to `Cc1c(C(=O)c2cccc([N+](=O)[O-])c2)c2ccccn2c1CCC#N`, for which the B-score result is “inactive”. Under `CC1CN(C(=O)c2cc(COc3c(F)cccc3F)on2)CCN1C` (stereo not given) stands “inactive”; under `COc1ccc(C)cc1S(=O)(=O)Nc1cc2c3c(c1)CCC(=O)N3CCC2`, “inactive”. On to `COc1ccccc1OCC(O)CN1CCOCC1` (stereo not given), for which the B-score entry was “inactive”.

As for `CC12C(=O)N(c3ccccc3)C(=O)C1C(c1ccccc1)N1CCCN12` (stereo not given), the B-score entry was “inactive”. As to `S=C(NCc1ccc(Cl)cc1)NC12CC3CC(CC(C3)C1)C2`, the B-score is -5.21 (active).

The record behind these values is PubChem BioAssay AID2553 (Johns Hopkins Ion Channel Center, 2010).
